Bioassay records deposited in PubChem by National Center for Advancing Translational Sciences (NCATS).
Rows were chosen to be rich in hits. Some 2.4% of all compounds tested hit in one or more screens of this group.
D2 PAM-1 – Beta-Arrestin HTS for Positive Allosteric Modulators of the Human D2 Dopamine Receptor: Potentiators; D(2) dopamine receptor (Homo sapiens), P14416; DiscoveRx D2 beta-arrestin cells, luminescence, 90 min; 100% = 57 uM dopamine signal; AID 624464, 2012; actives 0.23% (n = 360,000); potentiation, % (no concentration beside the values); in the data active = potentiation above about 50%; inconclusive = mostly about 30% to 49%
Target sequence (P14416 whole entry, looked up): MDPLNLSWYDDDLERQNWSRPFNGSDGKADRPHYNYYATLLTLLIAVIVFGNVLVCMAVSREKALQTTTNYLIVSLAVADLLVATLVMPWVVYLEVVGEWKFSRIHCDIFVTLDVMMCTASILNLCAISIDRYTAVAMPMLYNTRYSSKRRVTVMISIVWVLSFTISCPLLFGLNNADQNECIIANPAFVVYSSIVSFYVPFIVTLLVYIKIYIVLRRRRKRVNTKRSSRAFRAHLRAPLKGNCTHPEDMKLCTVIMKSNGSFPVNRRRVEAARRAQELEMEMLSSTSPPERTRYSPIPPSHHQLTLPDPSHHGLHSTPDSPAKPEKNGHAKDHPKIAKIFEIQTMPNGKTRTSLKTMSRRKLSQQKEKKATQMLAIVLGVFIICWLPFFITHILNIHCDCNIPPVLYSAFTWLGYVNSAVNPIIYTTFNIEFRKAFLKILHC
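D2 cells co-treated with compound plus 50 nM dopamine (EC20) for 90 min at 37 deg C to detect potentiation. Beta-arrestin recruitment was read as enzyme-fragment luminescence after 1 h at ambient temperature. Full response was set by 57 uM dopamine.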
D2 PAM-2 – HTS Assay for Positive Allosteric Modulators of the Human D2 Dopamine Receptor: Primary Screen for Potentiators | D(2) dopamine receptor (Homo sapiens), P14416 | HEK293 T-REx D2, calcium flux, EC20 dopamine potentiation | potentiation, % at 10 µM | actives 0.34% (n = 340,000) | AID 485347, 2010;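 active = potentiation over 3 SD above the plate norm, cut at about 30% in these data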
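Tetracycline-induced HEK293 T-REx cells force-coupled to calcium signalling expressed D2; compounds were pin-added after a 10 s baseline, read kinetically 180 s, then an EC20 dopamine challenge followed with a further 180 s calcium read.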
D2 ag-1 – Beta-Arrestin HTS for Positive Allosteric Modulators of the Human D2 Dopamine Receptor: Agonists; D(2) dopamine receptor (Homo sapiens), P14416; DiscoveRx PathHunter D2 beta-arrestin, luminescence, 90 min; 100% = 57 uM dopamine signal; activation, % (no concentration beside the values); actives 0.084% (n = 360,000); AID 624465, 2012; in the data active = activation above about 40%; inconclusive = between about 15% and that limit
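DiscoveRx PathHunter D2 beta-arrestin cells (2,100/well) attached overnight, then compound-stimulated 90 min at 37 C in HBSS/10 mM HEPES/0.1% Tween-20 buffer; beta-galactosidase complementation read by luminescence after 1 h at ambient temperature. Dopamine 57 uM final (EC100) as control.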
D2 antagonist – HTS Assay for Allosteric Antagonists of the Human D2 Dopamine Receptor: Primary Screen for Antagonists; inhibition, % at 10 µM; AID 485344, 2010; D(2) dopamine receptor (Homo sapiens), P14416; actives 2% (n = 340,000); HEK293 TREx D2 cells, calcium flux, dopamine EC80; in the data active = inhibition above about 30%; inactive = below that, where a call was filed
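Overnight-induced (tetracycline, 30 C) HEK293 T-REx cells carrying force-coupled D2 receive a no-wash calcium dye, then compound, then EC80 dopamine at 180 s; signals are read kinetically throughout.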
D2 ag-2 – HTS Assay for Allosteric Agonists of the Human D2 Dopamine Receptor: Primary Screen for Agonists; HEK293 T-REx D2 cells, calcium flux agonist mode; actives 0.53% (n = 340,000); activation, % at 2 µM; D(2) dopamine receptor (Homo sapiens), P14416;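 active = activation over 3 SD above normal in the single-dose calcium agonist read, cut at about 30% in these data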
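Tetracycline-induced HEK293 T-REx cells with force-coupled D2 receptor, plated overnight at 30 C, loaded with no-wash calcium dye. After a 10 s baseline, compound was pin-added and calcium flux read kinetically for 180 s; calcium rises flagged agonists.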
D3 arrestin ag – qHTS of D3 Dopamine Receptor Agonist: D3 Dopamine Receptor B-arrestin Agonist Confirmatory Assay | actives 4% (n = 2,300) | DiscoveRx D3 beta-arrestin cells, luminescence, 90 min | Potency, µM (doses to about 76.9 µM), hits mostly activators | AID 720506, 2013 | shares compounds with D2 ag-2; also: nearly all actives have a fitted effect of over 70% in size
D2 ag-3 – qHTS of D3 Dopamine Receptor Agonist: D2 Dopamine Receptor B-arrestin Agonist Counterscreen. shares compounds with D2 ag-2. DiscoveRx PathHunter D2 beta-arrestin, luminescence, 90 min; response scale: percent relative to full dopamine signal. Potency, µM (top dose mostly 76.9 µM), usual class: activators. actives 5.9% (n = 2,300). AID 720507, 2013; also: nearly all actives have a fitted effect of over 70% in size
Numbers stand for hits; – = inactive; ? = inconclusive; · = no result given. Unless noted, calls follow the shape of the dose curve; as a rule, active = well fitted activation curve with a large enough effect; inconclusive = small, poorly fitted or top-dose-only effect; inactive = flat fitted curve, though single readings scatter.

SMILES	D2 PAM-1	D2 PAM-2	D2 ag-1	D2 antagonist	D2 ag-2	D3 arrestin ag	D2 ag-3
COc1ccc(NC(=O)CCCc2ccccc2)c(OC)c1	–	–	–	–	–	·	·
CCN1CCN(Cc2cccc(Oc3ccc(Cl)cc3)c2)CC1	–	–	–	–	–	·	·
COc1ccc(-c2[nH]ncc2CN2CCCN(C(=O)c3ccco3)CC2)cc1F	–	–	–	·	·	–	–
Cc1cc(=O)oc2c3c(cc(OCC(=O)N[C@@H](Cc4ccccc4)C(=O)O)c12)OC(C)(C)CC3	–	–	–	–	–	·	·
COc1ccc(N2CCN(C(CNS(=O)(=O)c3cccs3)c3cccnc3)CC2)cc1 (stereo not given)	–	–	–	–	–	·	·
O=C(c1ccc(F)cc1)C1CCN(Cc2ccccc2F)CC1	–	·	–	·	·	·	·
CSc1nc2sc3c(c2c(=O)n1Cc1ccccc1)CCC(C(C)(C)C)C3 (stereo not given)	·	–	·	·	–	·	·
COC1CCN(Cc2c(C(=O)N3CCN(C4CCCCC4)CC3)nc3ccccn23)CC1	–	–	–	–	59.3	–	–
CCOC(=O)N1CCN(C(=O)COc2ccc(S(=O)(=O)Nc3ccc(OCC)cc3)cc2)CC1	–	–	–	–	–	·	·
Cc1ccccc1NC(=O)Cn1nc(C)n2cccc2c1=O	–	–	–	–	–	·	·
COc1ccccc1Oc1ccc(S(=O)(=O)N2CCOCC2)cc1S(=O)(=O)N1CCOCC1	–	–	–	–	44	–	–
CC(C)(C)C1CCC(N2CCN(c3ccccc3)CC2)CC1 (stereo not given)	–	–	–	86	73	–	?
FC(F)(F)c1ccccc1NC(=S)N1CCN(c2ccccn2)CC1	–	–	–	–	40.7	–	–
COC(=O)Cn1c2ccc(F)cc2c2nc(C)sc21	–	–	–	–	38	–	–
CCN(CC)C(=O)Cn1cc(C(=O)C(=O)N2CCN(Cc3ccccc3)CC2)c2ccccc21	–	–	–	–	58.4	–	–
COc1cc(OC)c(NC(=O)C2CCN(S(=O)(=O)c3ccc4c(c3)oc(=O)n4C)CC2)cc1Cl	·	–	·	·	–	·	·
N#CCN(C(=O)COC(=O)CCCNC(=O)c1ccc(Cl)cc1)c1ccccc1	–	–	–	–	–	–	–
COc1cc2c(cc1OC)C(COc1ccc3c(C)cc(=O)oc3c1)N(C(=O)Cc1ccccc1)CC2 (stereo not given)	·	·	·	·	–	·	·
O=C(CN1C(=O)NC2(CCCCCC2)C1=O)Nc1ccc(Cl)c([N+](=O)[O-])c1	–	·	–	·	·	·	·
CN1/C(=C\C(=O)c2cncc(Br)c2)C(C)(C)c2ccccc21	–	–	–	–	–	·	·
COc1ccccc1CNC(=O)CCCCn1c(=O)c2ccccc2n(Cc2ccccc2C)c1=O	·	–	·	·	–	·	·
Fc1ccc(CN2CCN(c3ncccn3)CC2)cc1	–	–	47	84	79	–	?
COc1ccc(-c2cc([N+](=O)[O-])ccc2OCC(=O)N(C)CC(=O)Nc2ccc(C)cc2)cc1	–	–	–	–	–	·	·
CN1C(=O)C2(c3ccccc31)N(c1cccc(C(F)(F)F)c1)C(=O)CS2(=O)=O (stereo not given)	·	–	·	·	·	·	·
CCc1ccc(-c2cc(C)no2)cc1S(=O)(=O)N1CCN(c2ccc(OC)cc2)CC1	–	–	–	–	–	·	·
COc1ccccc1/C=C1\SC(=S)N(CCC(=O)Nc2cc(C)on2)C1=O	–	·	–	–	–	·	·
COC(=O)CCC(=O)OC1(C)C(=O)C=C2C=C(C3CC3)N(Cc3ccc(OC)cc3)C=C2C1=O (stereo not given)	–	–	–	–	–	·	·
O=C1NC2(CCCCC2)OC12CCCCC2	–	·	–	·	·	·	·
